± gives the standard deviation of the averaged measurements.

The subject of the assay is ipsdienol A-neuron OSN class. As to the kind of experiment: net action potential response of A-neuron (blank-subtracted) (spikes/s (Hz)); higher = stronger excitation. To be noted: 10 µg on filter paper; neuron: A neuron (large spike amplitude). As for the experimental part: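 Single sensillum recordings from antennal olfactory sensilla of live adult Ips typographus. Each compound was 10 µg in paraffin oil on filter paper, delivered as a 0.5 s puff. Net response = spikes in the first 0.5 s of response minus the 0.5 s pre-stimulus count, doubled to give Hz, with blank response subtracted. Values are for the large-spike A-neuron class of each of seven sensillum types that co-house the lanierone B-neuron; N = 1-4 sensilla, averaged.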
With `Cc1ccc(C(C)C)cc1` [p-Cymene], the “net action potential response” value was determined as 2 ± 3.5.
As to `CC(C)=CCC/C(C)=C/C=O` [Citral (E/Z mix)], the “net action potential response” value turned out to be 1.33 ± 1.1.
In the case of `C=CC(=C)CCC=C(C)C` [Myrcene] it was -2 ± 3.5; in that of `CC1(C)C2CC=C(CO)C1C2` (racemic) [(±)-Myrtenol], 0.667 ± 3.1; in that of `C[C@@H]1C(=O)C[C@H]2C[C@@H]1C2(C)C` [(+)-Isopinocamphone], 0 ± 5.3.
Turning to `CC1=CCC2CC1C2(C)C` (stereo not drawn) [(+)-α-Pinene], the “net action potential response” value is 2.67 ± 1.1.
On to `C=C1CCC2(C(C)C)CC12` (racemic) [(±)-Sabinene], for which the “net action potential response” value was determined as 3.33 ± 2.3.
Take `CC1=CCC(=C(C)C)CC1` [Terpinolene]: the “net action potential response” value was found to be 1.33 ± 1.1.
In the case of `CCC/C=C/CO` it was -1.33 ± 1.1.
In the case of `CC(=O)CC/C=C(\C)CCC=C(C)C` [Geranylacetone] it was 2.67 ± 4.6.
In the case of `C[C@]12CCC[C@](C)(OC1)O2` (racemic) [(±)-Frontalin] it was 2 ± 3.5; in that of `CC/C=C\CCO`, 0 ± 2; in that of `CC1=CCC2C(C1)C2(C)C` (single isomer, unassigned; (+)) [(+)-3-Carene], 2.67 ± 5.8.
Consider `CC1=CCC(C(C)C)=CC1` [γ-Terpinene], for which the “net action potential response” value is 2 ± 8.7.
With `COc1ccc(C)cc1` [4-Methyl anisole], the “net action potential response” value was 4 ± 2.
As for `COc1ccccc1` [Anisole], the “net action potential response” value came to 2.67 ± 1.1.
In the case of `CC/C=C/CCO` it was 0.667 ± 3.1.
In the case of `C=C1CCC2CC1C2(C)C` (stereo not drawn) [(-)-β-Pinene] it was 2.67 ± 1.1; in that of `c1ccc2c(c1)CCO2` [2,3-Dihydrobenzofuran], 4 ± 7.2; in that of `CCC/C=C\CO`, 0.667 ± 3.1.
Regarding `CC(C)[C@@]12CC[C@@](C)(O)[C@@H]1C2` [(+)-trans-4-Thujanol], the “net action potential response” value is -4 ± 4.
Regarding `CC(C)CCO` [3-Methyl-1-butanol], the “net action potential response” value worked out at 0.667 ± 4.2.
In the case of `C=C1[C@@H]2CC[C@@H](C2)C1(C)C` (racemic) [(±)-Camphene] it was 0 ± 2; in that of `C=Cc1ccccc1` [Styrene], 0 ± 2; in that of `CCC1CCC2(CCCO2)O1` (racemic) [(±)-Chalcogran], 1.33 ± 2.3.
With `CC(=O)c1ccccc1` [Acetophenone], the “net action potential response” value was -4 ± 5.3.
`CC[C@H]1O[C@]2(C)CCC[C@H]1O2` (racemic) [(±)-exo-Brevicomin]: the “net action potential response” value is -2.67 ± 5.
In the case of `CC12CCC(CC1=O)C2(C)C` (racemic) [(±)-Camphor] it was -0.667 ± 5; in that of `CCc1ccc(O)c(OC)c1` [4-Ethylguaiacol], 0 ± 8; in that of `C=CC(=C)CC(O)C=C(C)C` (racemic) [(±)-Ipsdienol], 116 ± 12.
For the compound `CCC/C=C/C=O` [(E)-hex-2-enal], the “net action potential response” value is -0.667 ± 1.1.
Turning to `CCC(C)CO` (racemic) [(±)-2-Methyl-1-butanol], the “net action potential response” value was 3.33 ± 1.1.
In the case of `CCCCCCO` [1-Hexanol] it was -5.33 ± 5.8; in that of `CC1=CC(C)(C)C=C(O)C1=O` [Lanierone], -3.33 ± 6.4.
`CC(=O)OCc1ccccc1` [Benzyl acetate]: the “net action potential response” value was -0.667 ± 5.
Take `C=CC(O)CCCCC` (racemic) [(±)-1-Octen-3-ol]: the “net action potential response” value is -0.667 ± 2.3.
Turning to `C=C(C)C1CC=C(C)C(=O)C1` (racemic) [(±)-Carvone], the “net action potential response” value was 0 ± 3.5.
For `CC12CCC(CC1)C(C)(C)O2` [1,8-Cineole], the “net action potential response” value is 0 ± 5.3.
In the case of `CCCCCC=O` [Hexanal] it was 0.667 ± 2.3; in that of `COc1ccc(C)cc1OC` [3,4-Dimethoxytoluene], 0.667 ± 1.1.

The values are drawn from the supplement of paper PMC11577813, “Eurasian spruce bark beetle detects lanierone using a highly expressed specialist odorant receptor, present in several functional sensillum types” (BMC Biology, 2024).
